For 40 compounds, activation and Potency results are on record in PubChem BioAssay (NCATS).

Where “and” joins values, the source holds several entries; their conditions need not be identical. Equal entries are not always repeated. Records with an inconclusive call do not appear. A number with no mark means an inactive call. Calls of active or inactive are those of the source. The call rests on the fitted dose curve; in most records, active means well fitted activation curve with a large enough effect; inconclusive means small, poorly fitted or top-dose-only effect; inactive means no such curve, though single readings can be large or run the other way.
Potency means the concentration at half of the fitted maximal effect.

The target in the assay is Cellular tumor antigen p53 (Homo sapiens) (UniProt P04637). Briefly: Primary qHTS for small molecule compounds that upregulate eGFP-tagged delta133p53alpha (in N-terminal) cells. (AID 2060322). Further: nearly all actives have a fitted effect of over 75% in size.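 On activation: cells pre-induced with doxycycline then dosed without doxycycline; series mostly up to about 56 µM; 0% = DMSO vehicle and 100% = reference activator.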 The following applies: NCI-H358 eGFP-delta133p53alpha fluorescence, 24 h; activation: stronger effect = higher value. The gist of the method: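 NCI-H358 cells pre-induced 24 h with 10 ng/ml doxycycline for eGFP-delta133p53alpha, plated dox-free and exposed 24 h at 37C to titrated compounds. Fixed, Hoechst-stained; gated GFP peak intensity by laser scanning cytometry, normalized to DMSO (0%) and 57.5 uM 5-azacytidine (100%).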
Cellular tumor antigen p53 (Homo sapiens), sequence (P04637 whole entry, looked up): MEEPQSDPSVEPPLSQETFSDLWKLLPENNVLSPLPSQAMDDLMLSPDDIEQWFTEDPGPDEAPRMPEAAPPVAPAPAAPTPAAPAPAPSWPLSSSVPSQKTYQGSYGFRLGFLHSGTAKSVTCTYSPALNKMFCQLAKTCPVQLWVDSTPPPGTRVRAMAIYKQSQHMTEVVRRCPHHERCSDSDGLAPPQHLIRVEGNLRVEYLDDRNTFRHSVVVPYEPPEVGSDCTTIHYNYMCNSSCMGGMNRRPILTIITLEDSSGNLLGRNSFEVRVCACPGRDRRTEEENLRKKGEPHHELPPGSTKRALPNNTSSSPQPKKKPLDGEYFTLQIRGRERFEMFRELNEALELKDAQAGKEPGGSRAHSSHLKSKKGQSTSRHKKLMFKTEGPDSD
(In general: In qHTS, concentration-response curves come from the screen itself.)
In the case of `CO[C@H]1C[C@@H]2CC[C@@H](C)[C@@](O)(O2)C(=O)C(=O)N2CCCC[C@@H]2C(=O)O[C@H]([C@H](C)C[C@@H]2CC[C@H](OP(C)(C)=O)[C@H](OC)C2)CC(=O)[C@H](C)C=C(C)[C@@H](O)[C@@H](OC)C(=O)[C@H](C)C[C@H](C)C=CC=CC=C1C`, the activation was 24.8%. The same measure, in the same setting: then `COc1ccc(C(C)=O)c(O)c1`, with 14.5%; and `CCCCCCCCCCCCCCCCCCO`, with 3.35%.

Regarding `OC(CCCN1CCCCC1)(c1ccccc1)c1ccccc1`, the activation is -16.4%.

For the compound `COc1ccc(CN(CCN(C)C)c2ncccn2)cc1`, the activation is 5.08%. Same read-out and setting: the value for `O=C(CCCl)NCCc1ccccc1` was -4.18%; that for `COc1ccc(-c2cc(=O)c3c(O)cc(O[C@@H]4O[C@H](CO[C@@H]5O[C@@H](C)[C@H](O)[C@@H](O)[C@@H]5O)[C@@H](O)[C@H](O)[C@@H]4O)cc3o2)cc1O` was -19%. On to `O=S(=O)(O)c1ccc2nc(-c3ccccc3)[nH]c2c1`, for which the activation was 23.2%. On the same count and under the same terms, the value for `O=C(Nc1cccc2c(=O)cc(-c3nn[nH]n3)oc12)c1ccc(OCCCCc2ccccc2)cc1` was -4.79%; that for `COc1c(N2C[C@@H]3CCCN[C@@H]3C2)c(F)cc2c(=O)c(C(=O)O)cn(C3CC3)c12` was 4.18%. On the same count and under the same terms, the value for `CC(C)(C)NCC(O)COc1cccc2c1CCC(=O)N2` (stereo not given) was 28.5%.

For the compound `CC(O)COc1ccccc1` (stereo not given), the activation was -13%. On to `O=P(O)(O)OCC(O)CO` (stereo not given), for which the activation was -9.21%.

For `NC(=O)N/N=C/c1ccc([N+](=O)[O-])o1`, the activation is 16.7% and -23.4%. For `CC(C)C(=O)Nc1cccc(C(F)(F)F)c1`, the activation is -15.3%. `O=C(N/N=C/c1ccccc1O)c1ccncc1`: the activation is -12.6%. For `CC1(C)O[C@@H]2C[C@H]3[C@@H]4CCC5=CC(=O)CC[C@]5(C)[C@@]4(F)[C@@H](O)C[C@]3(C)[C@]2(C(=O)CCl)O1`, the activation is -1.67%. In the case of `CC[N+](CC)(CC)CCOc1ccc(/C=C/c2ccccc2)cc1`, the activation is -19.2%. On to `C=CC(=O)Nc1cc(NC(=O)c2ccc(C)c(NC(=O)c3ccno3)c2)cc(C(F)(F)F)c1`, for which the activation is 4.58%. Still for that read-out and setting: then `C[C@H](NC(=O)C(C#N)=Cc1cccc(Br)n1)c1ccccc1`, with 11.9%; and `O=C(CS(=O)Cc1ccco1)NC/C=C\COc1cc(CN2CCCCC2)ccn1` (stereo not given), with -5.08%; and `OC[C@@H](O)[C@@H](O[C@@H]1O[C@H](CO)[C@H](O)[C@H](O)[C@H]1O)[C@H](O)[C@@H](O)CO`, with -8.37%. The same measure, in the same setting: the value for `NC(=O)NS(=O)(=O)c1ccc(Cl)cc1` was 1.69%; that for `C[C@@H](O[C@H]1OCCN(Cc2n[nH]c(=O)[nH]2)[C@H]1c1ccc(F)cc1)c1cc(C(F)(F)F)cc(C(F)(F)F)c1` was 7.53%.

Take `CCOC(=O)C(=O)CCCCCCl`: the activation is -5.02%.

With `O=C(O)C[C@H](O)C[C@H](O)C=Cc1c(C2CC2)nc2ccccc2c1-c1ccc(F)cc1`, the activation is -5.06%. Turning to `C[C@H](NCc1ccc2c(c1)nc(NC(=O)c1ccc(-c3cn[nH]c3)s1)n2CCc1ccccc1)C(C)(C)C`, the Potency was 6.11 µM (active). Regarding `CC(C)n1c(C=C[C@H](O)C[C@H](O)CC(=O)O)c(-c2ccc(F)cc2)c2ccccc21`, the activation was -24.6%. The same measure, in the same setting: then `CC1(C)O[C@H]2C[C@@H]3[C@H]4CCC5=CC(=O)C=C[C@]5(C)[C@@]4(F)[C@@H](O)C[C@]3(C)[C@]2(C(=O)CO)O1`, with 8.11%; and `O=C1OC(CN2CCOCC2)CN1/N=C/c1ccc([N+](=O)[O-])o1` (stereo not given), with 5.02%. On the same count and under the same terms, then `CCCCC/C(C=O)=C\c1ccccc1`, with 19.8%. As to `C=CCc1cc(OC)c(O)c(C(=O)NCCO)c1`, the activation was -4.18% and -21%. As to `Cc1sccc1Br`, the activation is 7.53%. For the compound `CCOC(=O)c1cccnc1`, the activation is -9.6%. On the same count and under the same terms, the value for `CC(=O)[C@@]1(O)CC[C@H]2[C@@H]3C[C@H](C)C4=CC(=O)CC[C@]4(C)[C@H]3CC[C@@]21C` was -5.86%; that for `CN(C)c1ccc(C(=O)NCCCCCC(=O)NO)cc1` was 10.1%. The same measure, in the same setting: then `O=C(O)Cc1csc(-c2ccc(Cl)cc2)n1`, with 15.3%; and `CCOC(=O)N1CCN([N+]([O-])=NOc2cc(ON=[N+]([O-])N3CCN(C(=O)OCC)CC3)c([N+](=O)[O-])cc2[N+](=O)[O-])CC1`, with 5.87%.

`CCCCCCCC/C=C\CCCCCCCCN`: the activation was -16.7%. Consider `Cc1ncc(Cl)cc1NCc1ccc(C(=O)N[C@@H](CC2CCCC2)C(=O)NC2CC2)s1`, for which the activation is -39.1%.
